These results are taken from PubChem BioAssay (NCATS).

Structures are written as SMILES. “And” between values parts separate entries of the source, which are not always exact repeats. Equal entries are not always repeated. Records with an inconclusive call do not appear. The source made the active and inactive calls. Unless noted, calls come from the whole dose curve; as a rule, active = well fitted curve in the direction sought with a large enough effect; inconclusive = small, poorly fitted or top-dose-only effect, or another doubt; inactive = no such curve, though single readings can be large; an effect the other way counts as inactive or inconclusive.

Assay [1] in a line: AP1 Signaling Pathway (AID 357; active = well fitted curve in either direction with a large enough effect, not every such curve was filed as active;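 note: ME-180 reporter cells stimulated with EGF at its EC50 level; % is set by controls: 0 for no effect and ±100 for the full control effect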). To be noted: ME-180 AP-1-bla reporter, EGF-induced, beta-lactamase ratio, 5 h; at 17.2 µM (top of the series). An outline of the steps:
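AP-1-bla ME-180 cells, Opti-MEM + 0.5% dialyzed FBS, plated overnight 37 °C. Cpd titration + EC50 EGF, 5 h 37 °C. CCF4 2.5 h RT; ex 405, em 460/530 ratio → %activity, AC50.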

Assay [2] addresses Cytochrome P450 1A2 (Homo sapiens) (UniProt P05177). Description: p450-cyp1a2 (AID 410; calls by dose curve; note: potency is the fitted concentration of half-maximal effect). The method in brief: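 20nM CYP1A2, 100uM Luciferin-ME (=Km), 100mM KPO4; cpd 10 min RT; +NADPH regen, 60 min RT; stop/detect 20 min; luminescence. Normalized to furafylline 57 uM = full inhibition.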
The nature of assay [3]: Stat Signaling Pathway (AID 446; active = well fitted curve in either direction with a large enough effect, not every such curve was filed as active;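 note: ME-180 cervical cancer cells given 40 pM IL-6 alongside compound; SIE-controlled beta-lactamase reporter measured as 460/530 nm FRET emission ratio; % is set by controls: 0 for no effect and ±100 for the full control effect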). To be noted: ME-180 (cervical carcinoma) SIE beta-lactamase reporter, IL-6 stimulated, 5 h. An outline of the steps:
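FRET read-out (405 nm excitation, 460/530 nm emission) of a beta-lactamase reporter under a STAT-inducible element in ME-180 cervical carcinoma cells. Cells with compound receive 40 pM IL-6 for 5 h. Values are normalised to AC90 stimulation and AC90 JAK-inhibitor controls.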

Assay [4] concerns the target Glucocorticoid receptor (Homo sapiens) (UniProt P04150). Briefly: GR-GFP Redistribution (AID 450;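 active = compounds whose dose series gives a full or clear partial fitted curve of increased nuclear translocation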; note: potency is the fitted concentration of half-maximal effect). Particulars: U2OS GR-GFP nuclear translocation, laser cytometry, 2 h.
The target is the same in assay [5]. Description: GR-EFC Redistribution (AID 451; calls by dose curve; note: potency is the fitted concentration of half-maximal effect). Particulars: CHO-K1 GR-EFC translocation, beta-gal luminescence, 2 h. The method in brief: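 CHO-K1 cells stably expressing nuclear-localized β-gal enzyme acceptor and GR fused C-terminally to the enzyme donor fragment; ligand-driven nuclear translocation restores β-gal by complementation. Compounds titrated up to 46 uM final, 2 h at 37 °C; luminescence read.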

The target of assay [6] is Mitogen-activated protein kinase 10 (Mus musculus) (UniProt Q61831). Description: JNK3 AlphaScreen Assay (AID 530; active = well fitted curve in either direction with a large enough effect, not every such curve was filed as active;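 note: kinase came from lysate of stimulated human HepG2 cells; signal reports phosphorylation of biotinylated GST-cJun 1-79 at Ser73 with 10 µM ATP; % is set by controls: 0 for no effect and ±100 for the full control effect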). The method in brief:
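Biotinylated GST-cJun(1-79) served as substrate for JNK3 in HepG2 lysates stimulated with IL-1beta and TNF-alpha. ATP was 10 uM final, pH 7.6. Ser73 phosphorylation was quantified by AlphaScreen (680 nm excitation).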
For orientation: Alpha assays give light when donor and acceptor beads are brought close together.

The target in assay [7] is 3',5'-cyclic-AMP phosphodiesterase 4B (Homo sapiens) (UniProt Q07343). Description: qHTS Assay for Inhibitors of PDE-IV (AID 607; active = well fitted activation curve with a large enough effect in the main read-out, with a control signal flat, not every such curve was filed as active; note: % of control where 0% means no effect). An outline of the steps: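 Cell-based read-out of cAMP via a modified cyclic nucleotide-gated channel and membrane potential dye (535/590 nm) in HEK293 cells expressing PDE4 endogenously. Compounds tested up to 22.9 uM final; 100 uM RO 20-1724 reference.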
Chain of 3',5'-cyclic-AMP phosphodiesterase 4B (Homo sapiens) (Q07343 whole entry, looked up): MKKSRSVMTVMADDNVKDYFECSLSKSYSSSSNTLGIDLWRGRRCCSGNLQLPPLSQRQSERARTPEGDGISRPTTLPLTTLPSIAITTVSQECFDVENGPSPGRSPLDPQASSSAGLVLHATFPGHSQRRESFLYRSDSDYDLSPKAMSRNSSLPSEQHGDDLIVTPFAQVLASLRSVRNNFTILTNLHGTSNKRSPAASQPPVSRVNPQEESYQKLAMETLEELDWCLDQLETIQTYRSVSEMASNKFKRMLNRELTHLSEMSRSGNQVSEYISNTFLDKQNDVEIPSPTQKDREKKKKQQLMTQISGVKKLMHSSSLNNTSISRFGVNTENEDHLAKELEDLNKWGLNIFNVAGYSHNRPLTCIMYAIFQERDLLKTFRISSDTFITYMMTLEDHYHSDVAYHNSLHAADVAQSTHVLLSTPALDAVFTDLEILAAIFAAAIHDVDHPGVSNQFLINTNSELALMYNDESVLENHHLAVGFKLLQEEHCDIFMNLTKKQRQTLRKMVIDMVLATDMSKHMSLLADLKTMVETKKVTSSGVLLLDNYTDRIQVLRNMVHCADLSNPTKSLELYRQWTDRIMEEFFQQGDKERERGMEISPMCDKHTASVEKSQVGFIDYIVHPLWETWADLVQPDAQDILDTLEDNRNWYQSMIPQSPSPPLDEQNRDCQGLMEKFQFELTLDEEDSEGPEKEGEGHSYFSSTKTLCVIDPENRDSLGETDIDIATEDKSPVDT
On the technique in general: Quantitative high-throughput screening tests each substance at several concentrations.

Assay [8] deals with Cytochrome P450 2D6 (Homo sapiens) (UniProt P10635). Description: qHTS Assay for Inhibitors and Substrates of Cytochrome P450 2D6 (AID 891). Note: potency is the fitted concentration of half-maximal effect; nearly all actives have a fitted effect of over 60% in size. An outline of the steps:
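Luminescent read-out of luciferin formed by 5 nM human CYP2D6 demethylating 30 uM Luciferin-ME EGE (Km level) over 60 min at room temperature after NADPH regeneration addition. Data normalized to full inhibition by 1.43 uM quinidine.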

For assay [9], the target named is Cytochrome P450 2C19 (Homo sapiens) (UniProt P33261). Description: qHTS Assay for Inhibitors and Substrates of Cytochrome P450 2C19 (AID 899). Note: potency is the fitted concentration of half-maximal effect; nearly all actives have a fitted effect of over 60% in size. The method in brief:
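NADPH-dependent conversion of Luciferin-H EGE (10uM, at KM) by 5nM enzyme in 50mM KPO4, 60 min at 37C following 10 min compound preincubation. Stopped with luciferin detection buffer; luminescence read after 20 min.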

Assay [10] in a line: qHTS Assay for Lipid Storage Modulators (AID 1519; calls by dose curve). To be noted: Drosophila S3 cells, BODIPY lipid droplet/cell ratio, laser cytometry, cells loaded with oleic acid. The method in brief: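 Cells seeded at 5,000 per well were treated with compounds over a concentration series and loaded with oleic acid (400 uM, as added). Lipid droplet fluorescence (488 nm excitation, 500-530 nm channel) was read by laser-scanning cytometry and normalized to 20 uM Triacsin C.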

For assay [11], the system named is Zika virus NS2B-NS3 protease. Description: Primary screen GU AMC qHTS for Zika virus inhibitors (AID 1347154).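 Note: 0% = no-inhibitor control and -100% = no-enzyme control; nearly all actives have a fitted effect of over 70% in size.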 An outline of the steps:
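Unlinked Zika NS2B hydrophilic domain/NS3 protease domain noncovalent complex (25 nM final) in 10 mM Tris-HCl pH 8.0, 0.01% Tween 20, with AMC peptide substrate. Fluorescence (ex 340, em 450 nm) change over 15 min, room temperature; percent inhibition fitted to 4-parameter Hill equation.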

The target of assay [12] is Ubiquitin carboxyl-terminal hydrolase 1 (Homo sapiens) (UniProt O94782). Description: Inhibitors of USP1/UAF1: Pilot qHTS (AID 504865).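 Note: rhodamine fluorescence freed from ubiquitin-rhodamine substrate followed over time; top concentration of the series differs between compounds; % is set by controls: 0 for no effect and ±100 for the full control effect; nearly all actives have a fitted effect of over 35% in size.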 The method in brief: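 Deubiquitinase activity followed as kinetic rhodamine fluorescence release from 150 nM Ub-Rho. 1 nM USP1/UAF1 with compound, after 15 min room-temperature preincubation, in HEPES pH 7.8 buffer containing TCEP, EDTA, BSA and Tween-20.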
Chain of Ubiquitin carboxyl-terminal hydrolase 1 (Homo sapiens) (O94782 whole entry, looked up): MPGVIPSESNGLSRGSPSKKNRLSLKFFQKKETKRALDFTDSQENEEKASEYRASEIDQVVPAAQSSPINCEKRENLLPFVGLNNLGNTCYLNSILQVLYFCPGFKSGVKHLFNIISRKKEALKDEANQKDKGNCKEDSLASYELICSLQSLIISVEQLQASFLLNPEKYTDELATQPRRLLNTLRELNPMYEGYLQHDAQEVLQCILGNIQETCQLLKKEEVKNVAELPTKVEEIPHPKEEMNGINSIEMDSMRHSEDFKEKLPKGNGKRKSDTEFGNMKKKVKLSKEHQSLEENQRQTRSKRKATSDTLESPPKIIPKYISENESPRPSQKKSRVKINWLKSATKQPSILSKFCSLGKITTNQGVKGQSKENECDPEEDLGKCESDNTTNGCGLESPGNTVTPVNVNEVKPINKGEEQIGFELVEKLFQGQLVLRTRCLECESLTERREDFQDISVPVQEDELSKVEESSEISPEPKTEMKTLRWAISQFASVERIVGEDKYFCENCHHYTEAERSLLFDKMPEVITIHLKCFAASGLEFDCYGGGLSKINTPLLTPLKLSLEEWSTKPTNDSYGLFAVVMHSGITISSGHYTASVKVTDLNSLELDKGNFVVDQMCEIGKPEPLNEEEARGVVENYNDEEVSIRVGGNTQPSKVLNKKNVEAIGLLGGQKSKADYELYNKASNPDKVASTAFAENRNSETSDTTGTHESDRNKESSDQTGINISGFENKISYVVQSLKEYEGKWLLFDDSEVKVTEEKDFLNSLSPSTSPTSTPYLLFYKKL

Assay [13] deals with DNA dC->dU-editing enzyme APOBEC-3G (Homo sapiens) (UniProt Q9HC16). Description: qHTS for inhibitors of Vif-A3G interactions: Validation (AID 588379). Note: 0% is about no effect. An outline of the steps: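 Yellow fluorescence (Ex 488, Em 500-530) of Vif-coexpressing HeLa A3G-eYFP cells, scanned by Acumen cytometer, reports blocked A3G degradation. Cells plated at 700/well overnight at 37 deg C before compound addition, then a further overnight compound incubation at 37 deg C.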
Chain of DNA dC->dU-editing enzyme APOBEC-3G (Homo sapiens) (Q9HC16 whole entry, looked up): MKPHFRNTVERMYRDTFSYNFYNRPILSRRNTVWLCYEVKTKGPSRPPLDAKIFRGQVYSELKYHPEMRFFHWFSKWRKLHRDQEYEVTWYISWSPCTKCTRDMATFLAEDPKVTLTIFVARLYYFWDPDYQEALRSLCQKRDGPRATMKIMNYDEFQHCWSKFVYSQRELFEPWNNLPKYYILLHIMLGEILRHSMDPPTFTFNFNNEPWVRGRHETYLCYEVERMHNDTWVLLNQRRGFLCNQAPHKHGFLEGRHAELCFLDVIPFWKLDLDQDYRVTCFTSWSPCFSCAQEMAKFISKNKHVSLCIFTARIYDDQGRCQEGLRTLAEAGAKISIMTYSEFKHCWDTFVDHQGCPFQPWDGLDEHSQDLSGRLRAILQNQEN

Assay [14] concerns the target Cytochrome P450 3A4 (Homo sapiens) (UniProt P08684). Briefly: qHTS Assay for Inhibitors and Substrates of Cytochrome P450 3A4 (AID 884). Note: nearly all actives have a fitted effect of over 50% in size. Note: potency is the fitted concentration of half-maximal effect. The method in brief:
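Luminescent readout of luciferin produced by CYP3A4 (20 nM) dealkylation of Luciferin-PPXE, 25 uM (its KM). NADPH-driven reaction ran 60 min at RT after 10 min compound preincubation; data scaled to 57 uM ketoconazole as 100% inhibition.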

Assay [15] shares this target. Briefly: qHTS Assay for Activators of Cytochrome P450 3A4 (AID 885). Note: nearly all actives have a fitted effect of over 65% in size. An outline of the steps: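 Luminescent readout of luciferin formed from 25 uM Luciferin-PPXE (KM level) by 20 nM CYP3A4 in 200 mM KPO4, with 60 min NADPH-driven reaction at room temperature after 10 min compound exposure. Ketoconazole (57 uM) defined 100% inhibition.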
Assay [16] in a line: Primary qHTS for small molecule stabilizers of the endoplasmic reticulum resident proteome: Secreted ER Calcium Modulated Protein (SERCaMP) assay (AID 1508630). Note: % is set by controls: 0 for no effect and ±100 for the full control effect. The method in brief: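 The SH-SY5Y reporter protocol was run at 3 concentrations up to 38.3 uM (primary) or 11 concentrations (follow-up): 16 h compound, 100 nM thapsigargin for 4 h, then extracellular luciferase luminescence.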

Assay [17] has as its target Guanine nucleotide-binding protein G(i) subunit alpha-1 (Homo sapiens) (UniProt P63096). Description: qHTS Assay for Inhibitors of RGS12 GoLoco Motif Activity (Green Fluorophore) (AID 879).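 Note: 0% = labeled peptide with Gαi1 and full inhibition = labeled peptide alone without protein; negative values mean loss of peptide binding seen as reduced polarization.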 The method in brief:
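A drop in FITC polarization marked displacement of the FITC-tagged RGS12 GoLoco peptide (10 nM) from Gαi1 (50 nM). Compounds were incubated 10 min at room temperature in Tris pH 7.5 buffer containing 150 mM NaCl, 0.1 mM GDP and 0.05% NP40; unlabeled peptide titration served as control.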

Where [18] appears, read: measured here: cell count channel max response.
Setting [19] is: measured here: lipid channel max response.

Chain of Glucocorticoid receptor (Homo sapiens) (P04150 whole entry, looked up, the tested form may be a part): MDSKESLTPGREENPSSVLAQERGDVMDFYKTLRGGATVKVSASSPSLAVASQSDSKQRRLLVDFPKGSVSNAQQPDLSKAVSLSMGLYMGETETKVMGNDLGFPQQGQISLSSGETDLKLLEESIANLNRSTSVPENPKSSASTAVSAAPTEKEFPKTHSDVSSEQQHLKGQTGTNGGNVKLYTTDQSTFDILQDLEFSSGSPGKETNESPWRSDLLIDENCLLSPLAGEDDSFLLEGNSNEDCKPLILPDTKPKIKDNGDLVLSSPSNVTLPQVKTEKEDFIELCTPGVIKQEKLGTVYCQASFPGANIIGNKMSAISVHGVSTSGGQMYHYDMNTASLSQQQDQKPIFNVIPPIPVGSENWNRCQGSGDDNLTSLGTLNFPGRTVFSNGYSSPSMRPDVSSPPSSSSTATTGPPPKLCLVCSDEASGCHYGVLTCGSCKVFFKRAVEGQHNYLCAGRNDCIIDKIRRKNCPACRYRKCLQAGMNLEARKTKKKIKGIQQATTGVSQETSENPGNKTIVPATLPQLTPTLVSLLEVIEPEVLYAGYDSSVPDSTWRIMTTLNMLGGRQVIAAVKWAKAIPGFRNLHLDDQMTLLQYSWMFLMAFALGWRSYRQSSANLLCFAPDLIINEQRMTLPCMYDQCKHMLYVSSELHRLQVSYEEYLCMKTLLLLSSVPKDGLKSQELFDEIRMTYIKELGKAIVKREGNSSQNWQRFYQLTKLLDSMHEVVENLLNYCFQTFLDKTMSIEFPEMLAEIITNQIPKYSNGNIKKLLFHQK
Chain of Cytochrome P450 3A4 (Homo sapiens) (P08684 whole entry, looked up): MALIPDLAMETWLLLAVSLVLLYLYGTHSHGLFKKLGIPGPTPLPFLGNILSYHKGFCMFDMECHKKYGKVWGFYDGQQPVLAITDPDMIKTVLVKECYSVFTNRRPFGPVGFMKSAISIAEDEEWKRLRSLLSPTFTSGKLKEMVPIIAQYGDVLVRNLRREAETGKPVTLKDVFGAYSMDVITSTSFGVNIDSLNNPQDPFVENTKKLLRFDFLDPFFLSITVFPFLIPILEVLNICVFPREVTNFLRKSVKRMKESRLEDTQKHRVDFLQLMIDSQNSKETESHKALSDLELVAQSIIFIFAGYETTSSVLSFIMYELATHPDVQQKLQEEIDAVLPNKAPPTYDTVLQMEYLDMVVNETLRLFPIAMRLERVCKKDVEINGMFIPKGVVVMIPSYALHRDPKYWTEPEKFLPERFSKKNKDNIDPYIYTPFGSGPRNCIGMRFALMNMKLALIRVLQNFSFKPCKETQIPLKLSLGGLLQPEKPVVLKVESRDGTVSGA
Chain of Cytochrome P450 1A2 (Homo sapiens) (P05177 whole entry, looked up): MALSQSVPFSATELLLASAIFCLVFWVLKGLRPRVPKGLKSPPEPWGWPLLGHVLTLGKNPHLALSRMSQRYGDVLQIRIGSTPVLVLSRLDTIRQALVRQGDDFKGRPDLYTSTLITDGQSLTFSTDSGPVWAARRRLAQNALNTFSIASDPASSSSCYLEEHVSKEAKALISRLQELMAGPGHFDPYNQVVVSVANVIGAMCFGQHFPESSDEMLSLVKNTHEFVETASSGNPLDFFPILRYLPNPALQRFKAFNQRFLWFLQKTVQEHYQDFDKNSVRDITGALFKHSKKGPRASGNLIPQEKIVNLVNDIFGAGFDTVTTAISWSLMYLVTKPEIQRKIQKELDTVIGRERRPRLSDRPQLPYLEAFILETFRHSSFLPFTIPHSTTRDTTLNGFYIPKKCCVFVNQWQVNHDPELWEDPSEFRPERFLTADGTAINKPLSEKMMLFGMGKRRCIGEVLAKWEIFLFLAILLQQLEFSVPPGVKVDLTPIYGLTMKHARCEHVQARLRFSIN
Chain of Cytochrome P450 2D6 (Homo sapiens) (P10635 whole entry, looked up): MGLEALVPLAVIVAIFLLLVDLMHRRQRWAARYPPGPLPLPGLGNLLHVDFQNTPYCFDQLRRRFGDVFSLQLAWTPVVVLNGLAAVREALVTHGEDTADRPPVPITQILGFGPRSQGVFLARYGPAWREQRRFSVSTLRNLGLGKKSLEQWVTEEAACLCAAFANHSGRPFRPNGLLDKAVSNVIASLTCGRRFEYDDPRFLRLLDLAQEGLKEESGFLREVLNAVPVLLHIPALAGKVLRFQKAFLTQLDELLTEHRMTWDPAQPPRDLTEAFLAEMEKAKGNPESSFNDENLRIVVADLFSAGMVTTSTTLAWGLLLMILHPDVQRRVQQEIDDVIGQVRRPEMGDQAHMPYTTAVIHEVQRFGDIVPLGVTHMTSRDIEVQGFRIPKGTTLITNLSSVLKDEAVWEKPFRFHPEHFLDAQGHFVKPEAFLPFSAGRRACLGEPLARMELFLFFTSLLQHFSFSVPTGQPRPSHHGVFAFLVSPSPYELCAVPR
Chain of Cytochrome P450 2C19 (Homo sapiens) (P33261 whole entry, looked up): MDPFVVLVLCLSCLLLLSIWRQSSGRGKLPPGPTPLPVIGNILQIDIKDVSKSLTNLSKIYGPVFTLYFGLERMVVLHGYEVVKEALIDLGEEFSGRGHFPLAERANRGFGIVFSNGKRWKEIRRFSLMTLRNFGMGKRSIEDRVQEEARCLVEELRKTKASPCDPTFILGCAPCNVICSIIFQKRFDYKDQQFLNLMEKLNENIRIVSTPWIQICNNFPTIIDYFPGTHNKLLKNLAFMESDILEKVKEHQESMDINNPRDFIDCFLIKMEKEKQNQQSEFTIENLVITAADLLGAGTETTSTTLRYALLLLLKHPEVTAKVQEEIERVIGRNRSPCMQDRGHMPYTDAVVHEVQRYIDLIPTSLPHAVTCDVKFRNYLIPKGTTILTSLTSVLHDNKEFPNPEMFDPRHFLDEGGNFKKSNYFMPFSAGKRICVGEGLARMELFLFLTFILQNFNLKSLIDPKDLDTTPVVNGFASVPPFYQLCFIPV

For the compound `CC[N+](C)(CC)CCC[n+]1c(-c2ccccc2)c2cc(N)ccc2c2ccc(N)cc21`, the values for the activity change, negative = inhibition in assay [1] and in assay [10] (at 25.7 µM (top of the series)) were 5.27% (inactive) and 0.117% (inactive), respectively. Besides, the Potency in assay [2] was 12.6 µM (active); in assay [4] it was > 20.6 µM (inactive); in [5] it was > 20.6 µM (inactive); in assay [8], 6.31 µM (active); in assay [9], 1.58 µM (active). Moreover, the activity, negative = inhibition in assay [3] (at 17.2 µM (top of the series)) was -13.1% (inactive). The Potency result in assay [6], in [7] and in assay [11] was “inactive” throughout. Further, the max response in assay [10] (setting [18]) was -4.14%; in assay [10] (setting [19]) it was -3.68%.

Consider `C[C@H](N)C(=O)O`, for which the Potency result in assay [2], in [7], in assay [12], in assay [13] and in assay [11] was “inactive” in each case. Also, the Potency in assay [4] and in assay [5] was > 46 µM (inactive) throughout. For the same compound, the activity change, negative = inhibition in assay [10] (at 57.5 µM (top of the series)) is 1.23% (inactive). Also, the max response in [10] (setting [18]) was -6.7%; in assay [10] (setting [19]) it was -5.58%.

For `CN1[C@H](CC(=O)c2ccccc2)CCC[C@H]1C[C@H](O)c1ccccc1`, the Potency in assay [2] is 15.8 µM (active). Further, the activity change, negative = inhibition in assay [10] (at 57.5 µM (top of the series)) was 4.17% (inactive). The max response in assay [10] (setting [18]) worked out at 24.7%; in assay [10] (setting [19]), 29.8%. Further, the Potency entry in assay [12], in assay [13] and in assay [11] was “inactive” in each case.

As to `CC(=O)N(OCc1ccccc1)[C@@H]1c2cc(C#N)ccc2OC(C)(C)[C@H]1O`, in [14], the Potency is 15.8 µM (active). Further, the Potency entry in [15], in [11] and in [16] was “inactive” in each case.

Regarding `CN1CCN2c3ccccc3Cc3ccccc3[C@@H]2C1`, the activity, negative = inhibition in [3] (at 17.2 µM (top of the series)) is 2.47% (inactive); in [3] (at 38 µM (top of the series)), -1.53% (inactive). The Potency in assay [4] was > 46 µM (inactive) and > 20.6 µM (inactive); in [5], > 46 µM (inactive) and > 20.6 µM (inactive). For the same compound, the Potency entry in assay [6], in assay [7], in assay [14], in assay [12], in assay [13] and in assay [11] was “inactive” each time. The compound was called inactive in [17]. Moreover, the activity change, negative = inhibition in [10] (at 25.7 µM (top of the series)) is -3.71% (inactive). Besides, the max response in [10] (setting [18]) was -3.28%; in [10] (setting [19]) it was -8.62%.

`CCOC(=O)[C@H](N)/C=C(\C)CP(=O)(O)O`: the Potency result in [2], in [6], in assay [7], in assay [13] and in assay [11] was “inactive” in each case. For the same compound, the figures for the Potency in [5] and in [8] were > 46 µM (inactive) and 2 µM (active), respectively. Further, the activity change, negative = inhibition in [10] (at 57.5 µM (top of the series)) was -3.23% (inactive). Further, the max response in assay [10] (setting [18]) is 1.46%; in assay [10] (setting [19]) it was -0.232%.

In the case of `Nc1nc2c(nc(Br)n2[C@@H]2O[C@H]3COP(=O)(O)O[C@H]3[C@@H]2O)c(=O)[nH]1`, the Potency in assay [4] and in [5] was > 46 µM (inactive) throughout. Besides, the activity change, negative = inhibition in assay [10] (at 57.5 µM (top of the series)) was -3.52% (inactive). Moreover, the max response in [10] (setting [18]) is -4.09%; in [10] (setting [19]) it was -7.98%. The Potency result in assay [12], in assay [13] and in assay [11] was “inactive” in each case.

In the case of `N[C@H]1CCN(O)C1=O`, the Potency in [4] and in assay [5] was > 46 µM (inactive) each time. For the same compound, the Potency result in assay [6], in assay [12], in [13] and in assay [11] was “inactive” each time. Moreover, the activity change, negative = inhibition in assay [10] (at 57.5 µM (top of the series)) was -6.49% (inactive). For the same compound, the max response was -8.46% in [10] (setting [18]) and -12.7% in assay [10] (setting [19]).
